“And” between values parts separate entries of the source, which are not always exact repeats. Equal values may be shown once. About 79,000 compounds went through this panel and 15% of them were active in at least one assay; those are over-represented in the sample as a whole. A structure can be active in one record and inactive in another. The source made the active and inactive calls. Cut-off read from the data, not from the text of the source: active = growth inhibition above about 70%; inactive = the rest.
Assays:
[1] = NCI Yeast Anticancer Drug Screen. Data for the rad50 strain (AID 155);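 note: 0% = growth of vehicle-only cultures of the same strain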; details: S. cerevisiae rad50 strain growth inhibition, stronger effect = higher value
In short: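 Inhibition values express reduced yeast growth in compound-treated cultures relative to vehicle-treated controls.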

[2] = NCI Yeast Anticancer Drug Screen. Data for the mec2-1 strain (AID 157); details: S. cerevisiae mec2-1 strain, stronger effect = higher value
In short: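 Readout is yeast growth inhibition, normalised to vehicle-treated controls, in the mec2-1 strain exposed to compound.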

[3] = NCI Yeast Anticancer Drug Screen. Data for the sgs1 mgt1 strain (AID 161);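 note: 0% = growth of cultures given vehicle only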; details: S. cerevisiae sgs1 mgt1 strain, stronger effect = higher value
In short: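 This yeast growth screen uses a strain with defined DNA-repair lesions; compound-treated growth is compared with vehicle-treated growth.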

[4] = NCI Yeast Anticancer Drug Screen. Data for the cln2 rad14 strain (AID 165);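 note: 0% = growth equal to vehicle treated cultures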; details: S. cerevisiae cln2 rad14 strain, stronger effect = higher value
In short: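 Relative to vehicle controls, growth inhibition of compound-treated cln2 rad14 yeast was recorded.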

[5] = NCI Yeast Anticancer Drug Screen. Data for the bub3 strain (AID 167); details: S. cerevisiae bub3 mutant strain, stronger effect = higher value
In short: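 Steps: expose the mutant yeast strain to compound; grow alongside vehicle-treated cultures; measure growth; express inhibition against the vehicle cultures.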

[6] = NCI Yeast Anticancer Drug Screen. Data for the mlh1 rad18 strain (AID 175); details: S. cerevisiae mlh1 rad18 strain growth inhibition, stronger effect = higher value
In short: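 Test agents were incubated with a yeast strain of defined genotype (DNA damage repair defect). Inhibition of growth was derived by comparison with vehicle-exposed cultures.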

[7] = at 5.0 µM (retest, dose inferred, filed as 0.5)
[8] = at 50.0 µM (retest, dose inferred, filed as 5.0)

Measured: growth inhibition

C[N+](C)(C)CC1CCC(C[N+](C)(C)C)C1=O (stereo not given)
inactive: [1]; [7] -1% | [1]; [8] 6% | [1]; at 50.0 µM -1.75% | [2]; [7] 11% | [2]; [8] 26% | [2]; at 50.0 µM -1.05% | [3]; [7] 0% | [3]; [8] -47% | [3]; at 50.0 µM -4.05% | [4]; [7] -7% | [4]; [8] 5% | [4]; at 50.0 µM 16.3% | [5]; [7] -2% | [5]; [8] 6% | [5]; at 50.0 µM 27.5% | [6]; [7] -3% | [6]; [8] 3% | [6]; at 50.0 µM -14.2%

CN1CCN(c2ccc([N+](=O)[O-])c3no[n+]([O-])c23)CC1
inactive: [5]; [7] 45% and 65%
52% (inactive) and 81% (active): [2]; [7]
72% (active) and 46% (inactive): [4]; [7]
active: [1]; [7] 96% and 97% | [1]; [8] 99% | [1]; at 50.0 µM 99.2% and 89.8% | [2]; [8] 99% | [2]; at 50.0 µM 97.5% and 93% | [3]; [7] 82% and 93% | [3]; [8] 99% | [3]; at 50.0 µM 98.8% and 91.3% | [4]; [8] 97% and 98% | [4]; at 50.0 µM 92.7% and 84.6% | [5]; [8] 99% and 97% | [5]; at 50.0 µM 98.2% and 91.5% | [6]; [7] 94% and 97% | [6]; [8] 99% | [6]; at 50.0 µM 94.2% and 90.2%

Nc1ccc(N=Nc2ccccc2)cc1
active: [1]; [8] 76% | [3]; [8] 92% | [6]; [8] 78% | [6]; at 50.0 µM 82.5%
inactive: [1]; [7] 1% | [1]; at 50.0 µM 69.7% | [2]; [7] -4% | [2]; [8] 37% | [2]; at 50.0 µM 17.6% | [3]; [7] 1% | [3]; at 50.0 µM 37.4% | [4]; [7] 5% | [4]; [8] 50% | [4]; at 50.0 µM 3.25% | [5]; [7] 3% | [5]; [8] 43% | [5]; at 50.0 µM 37.4% | [6]; [7] 1%

CC(=O)Nc1cccc([As+](C)(c2cccc(NC(C)=O)c2)c2cccc(NC(C)=O)c2)c1
inactive: [1]; [7] -1% | [1]; [8] 11% | [1]; at 50.0 µM 4.35% | [2]; [7] 13% | [2]; [8] 14% | [2]; at 50.0 µM -2% | [3]; [7] -14% | [3]; [8] 13% | [3]; at 50.0 µM -5.65% | [4]; [7] 18% | [4]; [8] 15% | [4]; at 50.0 µM -26% | [5]; [7] 5% | [5]; [8] 3% | [5]; at 50.0 µM 6.05% | [6]; [7] 7% | [6]; [8] 11% | [6]; at 50.0 µM 8.65%

O=C1C=C(Cl)C(=O)C=C1Cl
inactive: [1]; [7] 17% | [2]; [7] 13% | [3]; [7] 10% | [4]; [7] 5% | [5]; [7] 5% | [6]; [7] 11%
active: [1]; [8] 99% | [1]; at 50.0 µM 99.2% | [2]; [8] 100% | [2]; at 50.0 µM 99.5% | [3]; [8] 99% | [3]; at 50.0 µM 99.5% | [4]; [8] 91% | [4]; at 50.0 µM 86.7% | [5]; [8] 99% | [5]; at 50.0 µM 99.3% | [6]; [8] 99% | [6]; at 50.0 µM 99.3%

From PubChem BioAssay (NCI)
